Test results taken from PubChem BioAssay (Tox21).
Results filed as inconclusive are left out. The source made the active and inactive calls. Unless noted, the call rests on the fitted dose curve; in most records, active means well fitted curve in the direction sought with a large enough effect in the repeat runs; inconclusive means weak or mixed curves; inactive means no such curve, though single readings can be large; an effect the other way counts as inactive or inconclusive.

Assays:
[1] = qHTS assay to identify aromatase inhibitors - cell viability counter screen (AID 743084);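 further: cells stimulated with testosterone during compound exposure; nearly all actives have a fitted effect of over 55% in size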
[2] = target: Peroxisome proliferator-activated receptor gamma (Homo sapiens) (UniProt P37231); experiment: qHTS assay to identify small molecule agonists of the peroxisome proliferator-activated receptor gamma (PPARg) signaling pathway (AID 743094; active means well fitted activation curve with a large enough effect in the signal ratio in the repeat runs, not every such curve was filed as active; the % refers to the signal ratio)
In short: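 Beta-lactamase FRET fluorescence was the read-out after a 1 h room-temperature substrate step, following 17 h compound treatment at 37C of HEK293H cells expressing a UAS-driven bla reporter responsive to PPARg.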

[3] = target: Peroxisome proliferator-activated receptor gamma (Homo sapiens) (UniProt P37231); experiment: qHTS assay to identify small molecule antagonists of the peroxisome proliferator-activated receptor gamma (PPARg) signaling pathway (AID 743191; calls by dose curve; further: series mostly up to about 63 µM; nearly all actives have a fitted effect of over 30% in size)
In short: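 GeneBLAzer PPARg UAS-bla HEK293H cells carrying a UAS-driven beta-lactamase reporter were plated at 3000 cells/well, preincubated 5 h at 37C, then given compound for 17 h at 37C; LiveBLAzer B/G FRET substrate was read after 1 h at room temperature.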

[4] = qHTS assay to identify small molecule antagonists of the peroxisome proliferator-activated receptor gamma (PPARg) signaling pathway - cell viability counter screen (AID 743194); further: nearly all actives have a fitted effect of over 55% in size
In short: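 PPARg-UAS-bla HEK293H cells were plated, rested 5 h at 37 C, then treated with compounds plus rosiglitazone (50 nM final) for 17 h at 37 C; viability was then read by CellTiter-Glo luminescence after 30 min at room temperature.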

[5] = qHTS assay for small molecule agonists of the antioxidant response element (ARE) signaling pathway (AID 743202; active means well fitted activation curve with a large enough effect in the signal ratio in the repeat runs, not every such curve was filed as active; the % refers to the signal ratio)
In short: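 Compounds delivered in DMSO to ARE-bla HepG2 cells (2,000 cells/well, pre-incubated 5 h) and left 16 h at 37 C. LiveBLAzer B/G FRET substrate then added for 2 h at RT before fluorescence reading.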

[6] = qHTS assay for small molecule agonists of the antioxidant response element (ARE) signaling pathway - cell viability counter screen (AID 743203; calls by dose curve; further: nearly all actives have a fitted effect of over 55% in size)
In short: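 HepG2 cells carrying ARE-driven beta-lactamase; 2,000 cells/well; 5 hrs plating; compound pinned from DMSO; 16 hrs 37C/5% CO2; CellTiter-Glo added; 30 min RT; luminescence.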

[7] = qHTS assay for small molecule activators of the heat shock response signaling pathway - cell viability counter screen (AID 743209); further: nearly all actives have a fitted effect of over 50% in size
In short: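 Luminescence from CellTiter-Glo, added after the beta-lactamase FRET read, gave the viability signal. Cells were HSE-bla HeLa treated with DMSO-dissolved compounds for 5 h at 37 C following overnight plating.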

[8] = qHTS assay for small molecule activators of the heat shock response signaling pathway (AID 743210; active means well fitted activation curve with a large enough effect in the signal ratio in the repeat runs, with a control signal flat, not every such curve was filed as active; the % refers to the signal ratio;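 further: HeLa cells with beta-lactamase reporter driven by heat shock elements; series mostly up to about 63 µM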)
In short: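 Reporter gene assay: HeLa cells stably bearing an HSE-bla construct, compound treatment 5 h at 37 C, LiveBLAzer substrate 2.5 h at RT, fluorescence intensity.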

[9] = qHTS assay to identify small molecule agonists of the peroxisome proliferator-activated receptor delta (PPARd) signaling pathway - cell viability counter screen (AID 743211); further: nearly all actives have a fitted effect of over 55% in size
In short: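 qHTS cell viability: PPARd-bla HEK293H; 17 h cpd, 37C; CellTiter-Glo, luminescence at 30 min RT.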

[10] = target: Peroxisome proliferator-activated receptor delta (Homo sapiens) (UniProt Q03181); experiment: qHTS assay to identify small molecule agonists of the peroxisome proliferator-activated receptor delta (PPARd) signaling pathway (AID 743212; calls by dose curve)
In short: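 A PPARd-bla HEK293H line with beta-lactamase under an Upstream Activator Sequence is treated with compounds at 37 C. Substrate loading for 2 h at room temperature precedes the fluorescence measurement.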

[11] = qHTS assay to identify small molecule antagonists of the peroxisome proliferator-activated receptor delta (PPARd) signaling pathway - cell viability counter screen (AID 743213); further: nearly all actives have a fitted effect of over 50% in size
In short: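 Same-well viability: cells pre-incubated 5 h, dosed with compound plus 300 nM L165041, kept 17 h at 37 C, FRET substrate 2 h RT, then CellTiter-Glo 30 min RT and luminescence.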

[12] = target: Peroxisome proliferator-activated receptor delta (Homo sapiens) (UniProt Q03181); experiment: qHTS assay to identify small molecule antagonists of the peroxisome proliferator-activated receptor delta (PPARd) signaling pathway (AID 743215; active means well fitted inhibition curve with a large enough effect in the signal ratio in the repeat runs, not every such curve was filed as active; the % refers to the signal ratio;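 further: cells stimulated with agonist L165041 at 300 nM final during compound exposure; series mostly up to about 62 µM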)
In short: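 Read-out is beta-lactamase FRET fluorescence, measured 2 h after substrate addition at room temperature. Beforehand, UAS-bla HEK293H cells carrying the PPARd reporter were exposed to compounds with L165041 at 300 nM final for 17 h at 37 C.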

[13] = qHTS assay to identify small molecule antagonists of the farnesoid-X-receptor (FXR) signaling pathway - cell viability counter screen (AID 743221; active means well fitted cell-killing curve with a large enough effect in the repeat runs, not every such curve was filed as active; further: nearly all actives have a fitted effect of over 50% in size)
In short: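 After a 5 h settling period, FXR-bla HEK 293T cells receive compound and chenodeoxycholic acid (50 uM final) and incubate 16 h at 37 C; CellTiter-Glo luminescence, read after 30 min at room temperature, reports cell viability.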

[14] = qHTS assay to identify small molecule that activate the aryl hydrocarbon receptor (AhR) signaling pathway - cell viability counter screen (AID 743086);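 further: HepG2 liver cells carrying the AhR DRE luciferase reporter; series mostly up to about 70 µM; nearly all actives have a fitted effect of over 45% in size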
In short: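 HepG2-AhR-luc (HG2L7.5c1) cells, 4000/well, were preincubated 5 h at 37C, exposed to compound in qHTS format for 24 hr at 37C, then given CellTiter-Fluor for 30 min; viability was read as fluorescence in the reporter wells.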

[15] = target: Bile acid receptor (Homo sapiens) (UniProt Q96RI1); experiment: qHTS assay to identify small molecule antagonists of the farnesoid-X-receptor (FXR) signaling pathway (AID 743217; active means well fitted inhibition curve with a large enough effect in the signal ratio in the repeat runs, not every such curve was filed as active; the % refers to the signal ratio)
In short: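 HEK 293T FXR-UAS-bla, 5000 cells/well; compound + CDCA 50 uM final; 16 h, 37 °C; B/G FRET substrate 2 h RT; fluorescence.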

[16] = target: Bile acid receptor (Homo sapiens) (UniProt Q96RI1); experiment: qHTS assay to identify small molecule agonists of the farnesoid-X-receptor (FXR) signaling pathway (AID 743220; active means well fitted activation curve with a large enough effect in the signal ratio in the repeat runs, not every such curve was filed as active; the % refers to the signal ratio)
In short: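 Beta-lactamase reporter under UAS control in GeneBLAzer FXR HEK 293T cells (5000/well) measured with LiveBLAzer FRET substrate after 2 h at room temperature. Compound exposure lasted 16 h at 37C.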

[17] = target: Vitamin D3 receptor (Homo sapiens) (UniProt P11473); experiment: qHTS assay to identify small molecule agonists of the vitamin D receptor (VDR) signaling pathway (AID 743222; calls by dose curve)
In short: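 VDR-bla cells, 2,000/well; 4 h preincubation 37C; cpd (DMSO) 16 h; LiveBLAzer B/G substrate 2 h RT; fluorescence intensity read.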

[18] = target: Vitamin D3 receptor (Homo sapiens) (UniProt P11473); experiment: qHTS assay to identify small molecule antagonists of the vitamin D receptor (VDR) signaling pathway (AID 743223; active means well fitted inhibition curve with a large enough effect in the signal ratio in the repeat runs, not every such curve was filed as active; the % refers to the signal ratio)
In short: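 Reporter line VDR-bla; stimulus 1alpha,25-(OH)2 vitamin D3, 3 nM final; compound co-addition, 16 h 37C/5% CO2; LiveBLAzer B/G substrate 2 h RT; fluorescence intensity.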

[19] = target: Aryl hydrocarbon receptor (Homo sapiens) (UniProt P35869); experiment: qHTS assay to identify small molecule that activate the aryl hydrocarbon receptor (AhR) signaling pathway (AID 743085);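 further: HG2L7.5c1 human HepG2 liver cells with stably integrated DRE-driven firefly reporter; series mostly up to about 70 µM; nearly all actives have a fitted effect of over 15% in size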
In short: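 AhR agonist activity is inferred from enhanced light output of a DRE-controlled firefly luciferase reporter in HepG2 cells, measured with ONE-Glo following 24 h treatment at 37C.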

[20] = qHTS assay to identify small molecule agonists of the farnesoid-X-receptor (FXR) signaling pathway - cell viability counter screen (AID 743218); further: nearly all actives have a fitted effect of over 45% in size
In short: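 HEK 293T FXR-bla cells; 5 h pre-incubation, 16 h compound exposure at 37 C; LiveBLAzer substrate 2 h RT, then CellTiter-Glo 30 min RT, luminescence.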

Measured: Potency

Bile acid receptor (Homo sapiens), sequence (Q96RI1 whole entry, looked up): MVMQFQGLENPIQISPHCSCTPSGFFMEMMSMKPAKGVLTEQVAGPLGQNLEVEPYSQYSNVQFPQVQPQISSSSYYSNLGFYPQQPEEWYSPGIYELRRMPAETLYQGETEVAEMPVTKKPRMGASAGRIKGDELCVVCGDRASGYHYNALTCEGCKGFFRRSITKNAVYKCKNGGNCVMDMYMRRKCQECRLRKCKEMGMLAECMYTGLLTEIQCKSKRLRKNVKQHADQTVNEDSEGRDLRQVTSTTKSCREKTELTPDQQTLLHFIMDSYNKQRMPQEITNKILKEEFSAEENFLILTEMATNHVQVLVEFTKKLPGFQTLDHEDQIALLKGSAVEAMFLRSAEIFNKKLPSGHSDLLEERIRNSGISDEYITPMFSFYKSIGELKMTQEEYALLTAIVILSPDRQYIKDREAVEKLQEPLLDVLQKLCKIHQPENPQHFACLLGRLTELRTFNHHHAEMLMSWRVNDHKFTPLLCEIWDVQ
Aryl hydrocarbon receptor (Homo sapiens), sequence (P35869 whole entry, looked up): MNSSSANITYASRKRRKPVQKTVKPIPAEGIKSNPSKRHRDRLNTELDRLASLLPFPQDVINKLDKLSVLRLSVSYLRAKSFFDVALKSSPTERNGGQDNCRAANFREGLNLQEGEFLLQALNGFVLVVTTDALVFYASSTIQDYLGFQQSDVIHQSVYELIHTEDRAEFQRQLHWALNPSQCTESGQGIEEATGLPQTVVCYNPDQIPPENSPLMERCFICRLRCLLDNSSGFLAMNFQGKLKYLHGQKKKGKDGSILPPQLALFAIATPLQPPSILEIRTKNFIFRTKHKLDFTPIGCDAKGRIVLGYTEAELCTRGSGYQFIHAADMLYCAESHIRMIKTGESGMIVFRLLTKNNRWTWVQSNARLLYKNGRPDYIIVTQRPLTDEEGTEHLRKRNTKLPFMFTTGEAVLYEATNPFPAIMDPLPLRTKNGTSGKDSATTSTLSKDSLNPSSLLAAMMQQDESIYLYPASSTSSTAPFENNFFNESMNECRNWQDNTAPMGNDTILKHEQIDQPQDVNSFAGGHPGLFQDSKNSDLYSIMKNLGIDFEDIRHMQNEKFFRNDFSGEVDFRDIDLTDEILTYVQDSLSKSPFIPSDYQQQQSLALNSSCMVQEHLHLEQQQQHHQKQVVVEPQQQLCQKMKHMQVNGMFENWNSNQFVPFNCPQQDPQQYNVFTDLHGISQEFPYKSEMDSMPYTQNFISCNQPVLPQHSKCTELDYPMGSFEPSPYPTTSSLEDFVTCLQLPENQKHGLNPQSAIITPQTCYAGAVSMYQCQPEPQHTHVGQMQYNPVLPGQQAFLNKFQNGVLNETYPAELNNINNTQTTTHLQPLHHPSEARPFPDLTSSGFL
Peroxisome proliferator-activated receptor gamma (Homo sapiens), sequence (P37231 whole entry, looked up): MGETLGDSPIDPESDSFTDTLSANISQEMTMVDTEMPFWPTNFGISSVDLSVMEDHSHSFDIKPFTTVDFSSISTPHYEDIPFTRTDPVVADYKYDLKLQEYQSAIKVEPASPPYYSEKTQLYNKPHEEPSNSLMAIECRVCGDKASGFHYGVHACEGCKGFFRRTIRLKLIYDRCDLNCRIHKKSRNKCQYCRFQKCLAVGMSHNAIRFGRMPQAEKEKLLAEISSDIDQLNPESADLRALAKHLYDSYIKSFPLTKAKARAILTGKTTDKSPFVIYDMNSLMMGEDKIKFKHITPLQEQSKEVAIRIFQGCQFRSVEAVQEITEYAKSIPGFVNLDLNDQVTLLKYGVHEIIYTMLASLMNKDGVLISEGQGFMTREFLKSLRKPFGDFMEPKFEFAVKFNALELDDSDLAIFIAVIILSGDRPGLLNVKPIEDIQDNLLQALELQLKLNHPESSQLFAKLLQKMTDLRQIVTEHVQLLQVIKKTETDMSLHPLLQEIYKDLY
Peroxisome proliferator-activated receptor delta (Homo sapiens), sequence (Q03181 whole entry, looked up): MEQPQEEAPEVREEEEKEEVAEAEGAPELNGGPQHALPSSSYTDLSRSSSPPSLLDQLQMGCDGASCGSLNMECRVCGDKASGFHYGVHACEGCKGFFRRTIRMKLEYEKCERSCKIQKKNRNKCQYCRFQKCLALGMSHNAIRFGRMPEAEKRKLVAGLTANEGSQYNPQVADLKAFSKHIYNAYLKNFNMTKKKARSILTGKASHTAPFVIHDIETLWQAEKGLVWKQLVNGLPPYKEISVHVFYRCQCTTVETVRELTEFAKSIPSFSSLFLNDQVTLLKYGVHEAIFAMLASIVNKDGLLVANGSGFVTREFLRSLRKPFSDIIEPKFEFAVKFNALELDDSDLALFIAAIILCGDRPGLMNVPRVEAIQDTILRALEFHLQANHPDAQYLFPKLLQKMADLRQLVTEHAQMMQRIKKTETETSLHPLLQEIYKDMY
Vitamin D3 receptor (Homo sapiens), sequence (P11473 whole entry, looked up): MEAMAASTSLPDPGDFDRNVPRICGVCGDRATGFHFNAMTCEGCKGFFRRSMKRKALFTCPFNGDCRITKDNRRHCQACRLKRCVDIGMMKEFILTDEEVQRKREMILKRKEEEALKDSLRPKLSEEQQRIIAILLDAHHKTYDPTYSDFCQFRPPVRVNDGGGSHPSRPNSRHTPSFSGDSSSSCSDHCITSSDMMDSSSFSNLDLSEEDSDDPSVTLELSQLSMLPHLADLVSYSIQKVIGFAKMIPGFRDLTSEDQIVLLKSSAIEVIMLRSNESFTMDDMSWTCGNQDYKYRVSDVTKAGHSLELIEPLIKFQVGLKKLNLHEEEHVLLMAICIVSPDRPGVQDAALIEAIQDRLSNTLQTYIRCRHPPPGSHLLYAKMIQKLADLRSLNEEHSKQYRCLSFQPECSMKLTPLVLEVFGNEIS

O=C(O)CCSCCC(=O)O
not listed: [14] | [15] | [16] | [17] | [18] | [19] | [20]
inactive: all other assays above

CCO[Si](OCC)(OCC)c1ccccc1
not listed: [1] | [2] | [3] | [8] | [10] | [12] | [19] | [20]
inactive: all other assays above

O=C1c2ccccc2C(=O)c2cc(O)ccc21
not listed: [1] | [5] | [15] | [16] | [19] | [20]
inactive: all other assays above

COCCOC[C@H](CC1(C(=O)NC2CCC(C(=O)O)CC2)CCCC1)C(=O)Oc1ccc2c(c1)CCC2 (stereo not given in full)
not listed: [1] | [5] | [14] | [15] | [16] | [18]
inactive: all other assays above

CC(C(=O)O)c1cccc(Oc2ccccc2)c1 (stereo not given)
inactive: [19] | [14] | [4] | [6] | [7] | [9] | [11] | [20] | [13] | [17] | [18]

[O-][n+]1cccc(CO)c1
not listed: [1] | [15] | [16]
inactive: all other assays above

CNCC(O)c1ccc(O)c(O)c1 (stereo not given)
inactive: [3] | [4] | [5] | [6] | [8] | [9] | [20] | [13] | [17] | [18]

CC(C)C(=O)OC(=O)C(C)C
inactive: [14] | [5] | [6] | [8] | [9] | [10] | [11] | [12] | [20] | [13] | [17]

Cc1onc(-c2c(Cl)cccc2Cl)c1C(=O)Cl
not listed: [1] | [2] | [3] | [14] | [15] | [16] | [18] | [19]
inactive: all other assays above

Cc1ncc([C@@H](CCCCCCc2ccc3c(n2)NCCC3)CC(=O)O)cn1
not listed: [1] | [3] | [4] | [5] | [12] | [14] | [15] | [18]
inactive: all other assays above

COc1cccc(OC)c1C(=O)N[C@@H]1C(=O)N2[C@@H]1SC(C)(C)[C@@H]2C(=O)O
inactive: [19] | [14] | [2] | [4] | [6] | [7] | [9] | [11] | [13] | [17] | [18]

Cc1ccc(-c2ccccc2C#N)cc1
not listed: [1] | [2] | [11] | [14] | [16] | [18] | [19]
inactive: all other assays above

CCOc1c(N2CCOCC2)cnn(C)c1=O
not listed: [1] | [2] | [3] | [14] | [15] | [16] | [19]
inactive: all other assays above

NCCCC(N)(C(=O)O)C(F)F (stereo not given)
inactive: [14] | [4] | [5] | [6] | [9] | [11] | [13] | [17]

O=[N+]([O-])c1cncn1CCN1CCOCC1
inactive: [3] | [4] | [5] | [6] | [7] | [8] | [9] | [11] | [13] | [17] | [18]

COc1cc2c(cc1OC)-c1cc3ccc(OC)c(OC)c3c[n+]1CC2
inactive: [14] | [2] | [3] | [4] | [5] | [6] | [9] | [20] | [13] | [17]

O=C(O)Cc1csc(-c2ccc(Cl)cc2)n1
not listed: [2] | [7] | [12] | [14] | [15] | [16] | [19] | [20]
inactive: all other assays above

CC1=NN(c2cc(S(=O)(=O)O)ccc2Cl)C(=O)C1N=Nc1ccccc1 (stereo not given)
not listed: [1] | [7] | [8] | [14] | [16] | [19] | [20]
inactive: all other assays above

C=C(C)C(=O)OCC1CCCO1 (stereo not given)
not listed: [1] | [2] | [3] | [16] | [19]
inactive: all other assays above

CCOC(=O)C(=O)CCCCCCl
not listed: [1] | [2] | [14] | [15] | [16] | [18] | [19]
inactive: all other assays above
